# Results taken from ChEMBL document CHEMBL3988442, “University of Dundee, Small-Polar-MMV Screening Library” (2021).
# Among all 48,000 compounds or so, about 13,000 (27%) showed an effect of 50% or more. The list shows a part of the results.
# System: Wolbachia pipientis
# Experiment: Anti-Wolbachia Cell-Based Screen
# Assay type: functional
# Set-up: scale not given: in the data most compounds retested in dose-response had high values
# Conditions: 5 µM
row,Compound,Percent Effect [%]
1,CN1CCN([C@@H]2CN(C(=O)Cc3ccsc3)[C@@H]3CCCO[C@H]23)CC1.O=C(O)C(F)(F)F.O=C(O)C(F)(F)F,-4.372
2,O=C(Cc1ccsc1)N1C[C@@H]2OCCN(CC3CC3)[C@@H]2C1.O=C(O)C(F)(F)F,-8.837
3,O[C@@]1(CNCCCOc2cccnc2)CCCN2CCCC[C@@H]21,-22.25
4,Cc1noc(C)c1CN1CCN(C)c2ncccc2C1.O=C(O)C(F)(F)F.O=C(O)C(F)(F)F,-16.26
5,CCOCCCNC(=O)c1cn(C(C)(C)C)c2ncccc12,117.9
6,CC(Cc1c(F)cccc1F)NC(=O)Nc1cnn(CC(N)=O)c1 (stereo unspecified),0.8263
7,Cc1noc(C)c1C(=O)N1CCOC2(COCCN(C(C)C)C2)C1.O=C(O)C(F)(F)F (stereo unspecified),90.48
8,Cc1noc(C)c1CN1CCCC2(CCN(C(=O)C3CC3)C2)C1 (stereo unspecified),106.9
9,Cc1cccc(CN2CCC3(CCN(c4cccnc4)C3=O)C2)n1.O=C(O)C(F)(F)F.O=C(O)C(F)(F)F (stereo unspecified),-4.819
10,O=C(Cc1ccccc1)N1CCN(Cc2noc(C3CC3)n2)CC1,0.1776
11,O=S1(=O)C[C@@H]2[C@H](C1)N(Cc1ccoc1)CCN2Cc1ccncc1,-1.69
12,O=C(O)C(F)(F)F.O=C(O)C(F)(F)F.O=C(O)C(F)(F)F.c1ccc(CN2CC[C@@H]3[C@@H](CO[C@@H]3CNc3ncccn3)C2)nc1,94.77
13,CN(C)Cc1cncc2c1CCN(CC(=O)N(C)C)C2,91.67
14,Cc1nc(CC(=O)N(CCN2CCOCC2)Cc2ccco2)c(C)s1,5.284
15,c1cc(NC2CC3(CCN(Cc4cc[nH]n4)C3)C2)ncn1 (stereo unspecified),-10.13
16,CN1[C@@H](C(=O)NCC2CC2)C[C@@H]2CN(c3ncccn3)C[C@@H]21,-3.694
17,CCN1CCN(C)C2(CCN(Cc3cccc(C)n3)CC2)C1=O.O=C(O)C(F)(F)F.O=C(O)C(F)(F)F,-10.53
18,CN1CCN(C(=O)Cc2csc(-c3ccsc3)n2)C(c2ccccc2)C1 (stereo unspecified),-6.196
19,Cc1ccnc(CC(C)N(C)Cc2ccc3c(c2)OCCO3)c1 (stereo unspecified),2.178
20,COc1c(CNCCc2c[nH]c3cc(F)ccc23)c(C)nn1C,86.39
21,Cc1ncsc1CN1C[C@@H]2CN(Cc3cccnc3)CCO[C@@H]2C1,-8.283
22,CCN1CCc2c(CNC(=O)c3nccn3C)cncc2C1.Cl.Cl.Cl,11.07
23,Cc1ccc(CC(=O)N2CCN(C(C)c3ccccc3F)CC2)cn1 (stereo unspecified),7.645
24,O=C(Cc1cccnc1)N1CCC2(CC1)CCN(C1CCOC1)C2.O=C(O)C(F)(F)F.O=C(O)C(F)(F)F (stereo unspecified),-0.1396
25,CN(C)C(=O)CN1CCOCC2(C1)CN(c1ncccn1)CCO2.O=C(O)C(F)(F)F (stereo unspecified),101.1
26,CCOCC(=O)NC(C)Cc1ccccc1Br (stereo unspecified),-9.65

row,Compound,Percent Effect [%]
1,Cc1ccc(CN2C[C@@H](OCc3ccccn3)[C@H]3COC[C@H]32)o1.O=C(O)C(F)(F)F.O=C(O)C(F)(F)F,91.93
2,CN(C)CCNC(=O)[C@H]1C[C@H]2CN(c3ncccn3)C[C@H]2N1C.O=C(O)C(F)(F)F.O=C(O)C(F)(F)F.O=C(O)C(F)(F)F,-2.268
3,c1cc(CN2CCOC3(CCCC3)C2)no1,-7.47
4,O=C(O)C(F)(F)F.c1cnc(NC[C@@H]2CCC[C@@H]3CN(Cc4csnn4)C[C@@H]32)nc1,17.75
5,Cc1cccc(C)c1NC(=O)CNC(C)Cc1ccsc1 (stereo unspecified),-3.648
6,Cc1ccc2c(n1)N(CC1CC1)CCN(S(=O)(=O)C1CC1)C2.O=C(O)C(F)(F)F,2.676
7,Cn1ncc2c(N3CCCN4CCC[C@H]4C3)nc(C(C)(C)C)nc21,135.6
8,Cc1cccc(CN2C[C@@H]3CN(Cc4ccoc4)CCO[C@@H]3C2)n1.O=C(O)C(F)(F)F.O=C(O)C(F)(F)F.O=C(O)C(F)(F)F,-28.06
9,Cc1cc(CN2CC[C@H]3C[C@H](C(=O)N(C)C)O[C@@H]3C2)no1,-3.331
10,CN(C)C(=O)COC[C@H]1CC[C@@H]2[C@@H](CCN2Cc2ccccn2)O1.O=C(O)C(F)(F)F.O=C(O)C(F)(F)F,-0.6188
11,Cn1ccnc1CN1CCN2C[C@H](OCc3cccnc3)C[C@H]2C1.O=C(O)C(F)(F)F.O=C(O)C(F)(F)F.O=C(O)C(F)(F)F,-4.128
12,CN1C[C@H]2N(c3ncccn3)CCC[C@@]2(C(=O)NCC2CC2)C1.O=C(O)C(F)(F)F,104.5
13,COC(=O)c1ccc(C2SCC(=O)Nc3c2cnn3C(C)(C)C)cc1 (stereo unspecified),111.9
14,CN(C)CCN1CCN(CC2CC2)c2ncccc2C1,104.8
15,CS(=O)(=O)N1CCC2(CCCN(Cc3ccccn3)C2)CC1.O=C(O)C(F)(F)F,4.513
16,COc1ccccc1CC(=O)N(CCN1CCOCC1)Cc1ccco1,0.5032
17,CC[C@H]1CN2CC[C@H]1C[C@@H]2CNCc1ccc(OC(F)(F)F)cc1,-1.711
18,O=S1(=O)C[C@@H]2[C@H](C1)N(Cc1ncc[nH]1)CCN2Cc1cccnc1,-2.711
19,COc1ncccc1CN1C[C@H]2CCN(c3ncccn3)C[C@H]2C1.O=C(O)C(F)(F)F,102
20,Cl.O=C(N1CCOCC1)N1CCC2(CCNC2)C1 (stereo unspecified),-12.19
21,CCN1CCC2(COCc3c(C)nc(N(C)C)nc32)C1 (stereo unspecified),108.4
22,Cc1noc([C@]23COC[C@H]2CN(Cc2cc(C)on2)C3)n1.O=C(O)C(F)(F)F,2.509
23,Cc1nn(CCNC(C)Cn2ccnc2)c(C)c1Cl (stereo unspecified),-2.201
24,Cc1noc([C@@H]2C[C@H]3OCC[C@H]3N(C(C)C)C2)n1.O=C(O)C(F)(F)F,82.77
25,O=C(CC1CC1)N[C@@H]1CN(Cc2cccnc2)C[C@@H]2CCCO[C@@H]21.O=C(O)C(F)(F)F.O=C(O)C(F)(F)F,-3.357
